Data taken from PubChem BioAssay (NCATS).
Several values for one entry are separate records, joined by “and”; a condition that tells them apart may be missing. Identical values can stand only once. Results filed as inconclusive are left out. Activity calls are given as the source filed them. Unless noted, calls follow the shape of the dose curve; as a rule, active = well fitted curve in the direction sought with a large enough effect; inconclusive = small, poorly fitted or top-dose-only effect, or another doubt; inactive = no such curve, though single readings can be large; an effect the other way counts as inactive or inconclusive.

Experiments:
[1] = test system: CASKI; assay: Primary qHTS to identify gynecologic anti-cancer compounds using libraries of approved drugs and bioactive compounds (AID 1345084); conditions: Gynecologic cancer cell panel viability, ATPlite luminescence, 48 h; series mostly up to 57.5 µM; also: nearly all actives have a fitted effect of over 55% in size; also: potency is read from the fitted curve at half-maximal effect
In short: (§1)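 48 h compound exposure at 37 C, 5% CO2; five-point qHTS. ATPlite luminescence readout of cell ATP.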

[2] = test system: Es-2; assay: as above; conditions: Gynecologic cancer cell panel viability, ATPlite luminescence, 48 h; series mostly up to 57.5 µM
In short: as §1

[3] = test system: HeLa; assay: as above; conditions: Gynecologic cancer cell panel viability, ATPlite luminescence, 48 h; series mostly up to 57.5 µM
In short: as §1

[4] = test system: Hek293T; assay: as above; conditions: Gynecologic cancer cell panel viability, ATPlite luminescence, 48 h, control line for the selectivity index; series mostly up to 57.5 µM
In short: as §1

[5] = test system: JEG-3; assay: as above; conditions: Gynecologic cancer cell panel viability, ATPlite luminescence, 48 h; series mostly up to 57.5 µM
In short: as §1

[6] = test system: OV90; assay: as above; conditions: Gynecologic cancer cell panel viability, ATPlite luminescence, 48 h; series mostly up to 57.5 µM
In short: as §1

[7] = test system: PA-1; assay: as above; conditions: Gynecologic cancer cell panel viability, ATPlite luminescence, 48 h; series mostly up to 57.5 µM
In short: as §1

[8] = test system: Tov-21-G; assay: as above; conditions: Gynecologic cancer cell panel viability, ATPlite luminescence, 48 h; series mostly up to 57.5 µM
In short: as §1

[9] = test system: Tov112D; assay: as above; conditions: Gynecologic cancer cell panel viability, ATPlite luminescence, 48 h; series mostly up to 57.5 µM
In short: as §1

[10] = test system: SKOV3; assay: as above; conditions: Gynecologic cancer cell panel viability, ATPlite luminescence, 48 h; series mostly up to 57.5 µM
In short: as §1

[11] = Drug repurposing screens with cells derived from glioblastoma tumor samples (AID 1345199); conditions: GBM patient neurospheres viability, ATP luminescence, 48 h; Potency: tumour line A unless noted; series mostly up to 45.9 µM; also: % is scaled to controls: 0 for no effect and ±100 for the full control effect; nearly all actives have a fitted effect of over 40% in size
In short: (§2)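 Four patient lines of CD133+ GBM neurospheres were screened at several concentrations; hits were retested in those lines plus three slower-growing GBM lines, using 48-hour treatment and ATP-based viability.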

[12] = test system: astro; assay: as above; conditions: viability, ATP luminescence, 48 h; series mostly up to 45.9 µM
In short: as §2

[13] = target: Nuclear receptor subfamily 1 group I member 2 (Rattus norvegicus) (UniProt Q9R1A7); assay: qHTS assay for small molecule activators of the rat pregnane X receptor (rPXR) signaling pathway (AID 651751; call rule not given here; also: 0% is about no effect); conditions: rPXR reporter cells, luciferase (One-Glo), 24 h
Sequence of Nuclear receptor subfamily 1 group I member 2 (Rattus norvegicus) (Q9R1A7 whole entry, looked up): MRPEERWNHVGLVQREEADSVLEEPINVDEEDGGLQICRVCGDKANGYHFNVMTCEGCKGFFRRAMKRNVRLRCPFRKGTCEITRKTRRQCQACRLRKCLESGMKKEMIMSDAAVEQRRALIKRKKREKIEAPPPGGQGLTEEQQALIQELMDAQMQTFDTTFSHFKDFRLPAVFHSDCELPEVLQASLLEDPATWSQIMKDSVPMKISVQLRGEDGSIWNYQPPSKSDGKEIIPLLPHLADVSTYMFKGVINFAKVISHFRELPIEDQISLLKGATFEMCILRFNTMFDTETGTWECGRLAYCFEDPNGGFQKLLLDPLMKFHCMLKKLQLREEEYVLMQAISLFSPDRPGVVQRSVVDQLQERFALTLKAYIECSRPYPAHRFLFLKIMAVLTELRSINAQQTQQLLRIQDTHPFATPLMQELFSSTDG

[14] = qHTS assay for small molecule activators of the human pregnane X receptor (PXR) signaling pathway (AID 720659; call rule not given here; also: 0% is about no effect)
[15] = qHTS assay to identify inhibitors of the type 1 interferon - major histocompatibility complex class I in skeletal muscle: Counter screen cell viability and HiBit confirmation (AID 1347412); conditions: iHSKM muscle cells + IFN-b, HiBiT or CellTiter-Glo, 24 h; also: nearly all actives have a fitted effect of over 60% in size; also: potency is read from the fitted curve at half-maximal effect; as to activity change, negative = inhibition: % is scaled to controls: 0 for no effect and ±100 for the full control effect
In short: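 CRISPR HLA-B*08:01-HiBit immortalized human myoblasts (C25cl48) stimulated with 4 ng/ml IFN-beta and compounds (12-point 1:3, top 46 uM final) for 24 h at 37 C. Duplicate plates read by HiBit lytic luminescence or CellTiter Glo ATP.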

CC(N[C@H]1C[C@H]1c1ccccc1)c1ccc2c(c1)OCCO2 (stereo not given in full)
inactive: Potency [1] | Potency [2] | Potency [3] | Potency [4] | Potency [5] | Potency [6] | Potency [7] | Potency [8] | Potency [9]

CCC(=O)O[C@@H]1C=C2CCC3C(CCC4(C)C3CC[C@@H]4OC(=O)CC)C2CC1 (stereo not given in full)
inactive: Potency [1] | Potency [2] | Potency [3] | Potency [4] | Potency [5] | Potency [7] | Potency [10] | Potency [8] | Potency [9]

O=C(O)CNC(=O)c1c(O)c2ccccc2n(Cc2ccccc2)c1=O
inactive: Potency [1] | Potency [2] | Potency [3] | Potency [4] | Potency [6] | Potency [7] | Potency [10] | Potency [8] | Potency [9]

OCCCBr
inactive: Potency [1] | Potency [2] | Potency [3] | Potency [4] | Potency [5] | Potency [6] | Potency [8] | Potency [9] | Potency [11] | Potency [12] | max response [13] -2.6% | outcome [14]

Nc1ccc(Cl)cc1
inactive: Potency [1] | Potency [2] | Potency [3] | Potency [4] | Potency [5] | Potency [7] | Potency [10] | Potency [8] | Potency [9] | Potency [11] | max response [13] 3.79% | outcome [14]

CC(C)(C)C(O)C(Oc1ccc(Cl)cc1)n1cncn1 (stereo not given)
inactive: Potency [1] | Potency [2] | Potency [3] | Potency [4] | Potency [5] | Potency [7] | Potency [10] | Potency [8] | Potency [9]

CC(=O)Nc1ccc(OC[C@](C)(O)C(=O)Nc2ccc([N+](=O)[O-])c(C(F)(F)F)c2)cc1
inactive: Potency [1] | Potency [2] | Potency [3] | Potency [4] | Potency [5] | Potency [6] | Potency [7] | Potency [10] | Potency [9]

Cc1cc(O)ccc1Cl
inactive: Potency [1] | Potency [2] | Potency [3] | Potency [4] | Potency [5] | Potency [7] | Potency [10] | Potency [8] | Potency [9] | Potency [11] | Potency [12] | max response [13] -6.09% | outcome [14]

CC1(C)CC/C(=C/c2ccc(Cl)cc2)C1(O)Cn1cncn1 (stereo not given)
inactive: Potency [1] | Potency [2] | Potency [3] | Potency [4] | Potency [5] | Potency [7] | Potency [10] | Potency [8] | Potency [9]

O=S(=O)(c1ccc(Cl)cc1)c1ccc(Cl)cc1
inactive: Potency [1] | Potency [2] | Potency [3] | Potency [4] | Potency [5] | Potency [7] | Potency [8] | Potency [9] | Potency [11]

CCCCC(CC)COC(=O)c1ccccc1C(=O)OCC(CC)CCCC (stereo not given)
inactive: Potency [1] | Potency [2] | Potency [3] | Potency [4] | Potency [5] | Potency [7] | Potency [8] | Potency [9]

Nc1ccc(Sc2ccc(N)cc2)cc1
inactive: Potency [1] | Potency [2] | Potency [3] | Potency [4] | Potency [5] | Potency [10] | Potency [8] | Potency [9] | max response [13] 10.3% and 6.87%

CC(C)N(CCNC(=O)CN1CCCC1=O)C(C)C
inactive: Potency [1] | Potency [2] | Potency [3] | Potency [4] | Potency [5] | Potency [6] | Potency [7] | Potency [8] | Potency [9]

CCOP(=O)(NC(C)C)Oc1ccc(SC)c(C)c1 (stereo not given)
inactive: Potency [1] | Potency [2] | Potency [3] | Potency [4] | Potency [5] | Potency [7] | Potency [8] | Potency [9] | Potency [11] | max response [13] 6.18% and 2.21%

O=C(O)C(Cl)Cl
inactive: Potency [1] | Potency [2] | Potency [3] | Potency [5] | Potency [6] | Potency [7] | Potency [8] | Potency [9] | Potency [11] | max response [13] 4.19% and -3.77% | outcome [14]

CC(C)[C@]12O[C@H]1[C@@H]1O[C@]13[C@]1(O[C@H]1C[C@H]1C4=C(CC[C@@]13C)C(=O)OC4)[C@@H]2O
inactive: activity change, negative = inhibition ([15]; Viability, at 45.9 µM (top of the series)) -10.5%
active: Potency [1] 0.199 µM | Potency [2] 0.1 µM | Potency [3] 0.158 µM | Potency [7] 0.1 µM | Potency [9] 0.1 µM | Potency ([15]; HiBiT) 0.0625 µM

Fc1cc(Br)ccc1CBr
inactive: Potency [1] | Potency [2] | Potency [3] | Potency [4] | Potency [5] | Potency [6] | Potency [7] | Potency [8] | Potency [9]

Cc1[nH]nc2ccc(-c3cncc(OC[C@@H](N)Cc4c[nH]c5ccccc45)c3)cc12
active: Potency [1] 2.82 µM | Potency [2] 1.78 µM | Potency [3] 0.891 µM | Potency [4] 0.631 µM | Potency [5] 2.82 µM | Potency [6] 5.62 µM | Potency [7] 0.794 µM | Potency [8] 0.708 µM | Potency [9] 1 µM | Potency ([15]; HiBiT) 1.11 µM

O=C(O)c1cc(Oc2ccc(C(F)(F)F)cc2Cl)ccc1[N+](=O)[O-]
inactive: Potency [1] | Potency [2] | Potency [3] | Potency [6] | Potency [7] | Potency [10] | Potency [8] | Potency [9] | Potency [11] | max response [13] 2.53% | outcome [14]

O=c1[nH]c2ccc(Cl)cc2c(N[C@@H]2CN3CCC2CC3)c1-c1nc2ccccc2[nH]1
active: Potency [1] 10 µM | Potency [2] 0.447 µM | Potency [3] 3.16 µM | Potency [6] 5.01 µM | Potency [7] 2.24 µM | Potency [9] 25.1 µM | Potency ([15]; HiBiT) 3.52 µM | Potency ([15]; Viability) 17.6 µM

O=[N+]([O-])c1c(Cl)c(Cl)cc(Cl)c1Cl
inactive: Potency [1] | Potency [2] | Potency [3] | Potency [4] | Potency [5] | Potency [6] | Potency [7] | Potency [8] | Potency [9] | Potency [11] | Potency [12] | max response [13] 3.25% | outcome [14]
